# Results published in PubChem BioAssay (NCATS).
# “And” between values parts separate entries of the source, which are not always exact repeats. Identical values can stand only once. Records with an inconclusive call do not appear. Where a call stands in place of a potency, no number is given. Unmarked numbers belong to inactive results. The source made the active and inactive calls. Calls follow the shape of the dose curve; as a rule, active = well fitted inhibition curve with a large enough effect; inconclusive = small, poorly fitted or top-dose-only effect; inactive = flat fitted curve, though single readings scatter.
# Experiments:
# [1] = tested on: HB3; experiment: qHTS profiling for inhibitors of Plasmodium falciparum proliferation (AID 504749); details: P. falciparum in erythrocytes, SYBR Green DNA, 72 h; series mostly up to 28.7 µM
# How it was run: (§1)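 Three-day growth assay of blood-stage parasites in erythrocytes (0.3% parasitemia, 2.5% hematocrit) at 37 C, 5% CO2, quantified by SYBR Green DNA staining after overnight detergent lysis.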
# [2] = tested on: JCK; experiment: as above; details: P. falciparum in erythrocytes, SYBR Green DNA, 72 h; series mostly up to 28.7 µM
# How it was run: as §1
# [3] = tested on: N140; experiment: as above; details: P. falciparum in erythrocytes, SYBR Green DNA, 72 h; series mostly up to 28.7 µM
# How it was run: as §1
# [4] = tested on: P93_24; experiment: as above; details: P. falciparum in erythrocytes, SYBR Green DNA, 72 h; series mostly up to 28.7 µM
# How it was run: as §1
# [5] = tested on: P94_40; experiment: as above; details: P. falciparum in erythrocytes, SYBR Green DNA, 72 h; series mostly up to 28.7 µM
# How it was run: as §1
# [6] = tested on: PAD; experiment: as above; details: P. falciparum in erythrocytes, SYBR Green DNA, 72 h; series mostly up to 28.7 µM
# How it was run: as §1
# [7] = tested on: PC15; experiment: as above; details: P. falciparum in erythrocytes, SYBR Green DNA, 72 h; series mostly up to 28.7 µM
# How it was run: as §1
# [8] = tested on: PC49; experiment: as above; details: P. falciparum in erythrocytes, SYBR Green DNA, 72 h; series mostly up to 28.7 µM
# How it was run: as §1
# [9] = tested on: SC27B; experiment: as above; details: P. falciparum in erythrocytes, SYBR Green DNA, 72 h; series mostly up to 28.7 µM
# How it was run: as §1
# [10] = tested on: TAB109; experiment: as above; details: P. falciparum in erythrocytes, SYBR Green DNA, 72 h; series mostly up to 28.7 µM
# How it was run: as §1
# [11] = tested on: TAB113; experiment: as above; details: P. falciparum in erythrocytes, SYBR Green DNA, 72 h; series mostly up to 28.7 µM
# How it was run: as §1
# [12] = tested on: TAB165; experiment: as above; details: P. falciparum in erythrocytes, SYBR Green DNA, 72 h; series mostly up to 28.7 µM
# How it was run: as §1
# [13] = tested on: CRL-7250; experiment: Cytotoxic Profiling of Annotated Libraries Using Quantitative High-Throughput Screening (AID 1296008); details: Five cell lines viability, CellTiter-Glo ATP luminescence, 48-72 h; max response: active compounds read low
# How it was run: (§2)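 Cytotoxicity was measured as CellTiter-Glo ATP luminescence, read after 10 min at room temperature. Compound treatment of the cells lasted 48 or 72 hr at 37 degrees Celsius in a qHTS format.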
# [14] = tested on: HEK293; experiment: as above; details: Five cell lines viability, CellTiter-Glo ATP luminescence, 48-72 h; max response: active compounds read low
# How it was run: as §2
# [15] = tested on: HaCat; experiment: as above; details: Five cell lines viability, CellTiter-Glo ATP luminescence, 48-72 h; max response: active compounds read low
# How it was run: as §2
# [16] = tested on: NIH3T3; experiment: as above; details: Five cell lines viability, CellTiter-Glo ATP luminescence, 48-72 h; max response: active compounds read low
# How it was run: as §2
# [17] = tested on: ICS; experiment: qHTS profiling for inhibitors of Plasmodium falciparum proliferation (AID 504749); details: P. falciparum in erythrocytes, SYBR Green DNA, 72 h; series mostly up to 28.7 µM
# How it was run: as §1
# [18] = tested on: PC26; experiment: as above; details: P. falciparum in erythrocytes, SYBR Green DNA, 72 h; series mostly up to 28.7 µM
# How it was run: as §1
# [19] = tested on: W2; experiment: as above; details: P. falciparum in erythrocytes, SYBR Green DNA, 72 h; series mostly up to 28.7 µM
# How it was run: as §1
# [20] = tested on: KB-3-1; experiment: Cytotoxic Profiling of Annotated Libraries Using Quantitative High-Throughput Screening (AID 1296008); details: Five cell lines viability, CellTiter-Glo ATP luminescence, 48-72 h; max response: active compounds read low
# How it was run: as §2
# Also: nearly all actives have a fitted effect of over 60% in size.
# Potency is read from the fitted curve at half-maximal effect.
smiles,measurement,setting,value
Clc1ccc(C(c2ccccc2Cl)C(Cl)Cl)cc1 (stereo unspecified),Potency,[1],inactive
same,Potency,[2],inactive
same,Potency,[3],inactive
same,Potency,[4],inactive
same,Potency,[5],inactive
same,Potency,[6],inactive
same,Potency,[7],inactive
same,Potency,[8],inactive
same,Potency,[9],inactive
same,Potency,[10],inactive
same,Potency,[11],inactive
same,Potency,[12],inactive
same,max response,[13],-3.27%
same,max response,[14],-1.26%
same,max response,[15],-1.22%
same,outcome,[15],inactive
same,max response,[16],-2.6% and -1.15%
Cc1ccc(C(=O)Nc2ccc(S(=O)(=O)O)c3cc(S(=O)(=O)O)cc(S(=O)(=O)O)c23)cc1NC(=O)c1cccc(NC(=O)Nc2cccc(C(=O)Nc3cc(C(=O)Nc4ccc(S(=O)(=O)O)c5cc(S(=O)(=O)O)cc(S(=O)(=O)O)c45)ccc3C)c2)c1,Potency,[1],inactive
same,Potency,[17],inactive
same,Potency,[2],inactive
same,Potency,[3],inactive
same,Potency,[4],inactive
same,Potency,[5],inactive
same,Potency,[6],inactive
same,Potency,[7],inactive
same,Potency,[18],inactive
same,Potency,[8],inactive
same,Potency,[9],inactive
same,Potency,[11],inactive
same,Potency,[12],inactive
same,Potency,[19],inactive
same,max response,[13],0.897%
same,outcome,[14],inactive
same,outcome,[15],inactive
same,max response,[16],-7.7%
same,outcome,[16],inactive
Cc1cc(C(C)(C)C)cc(C)c1CC1=NCCN1,Potency,[1],inactive
same,Potency,[17],inactive
same,Potency,[2],inactive
same,Potency,[3],inactive
same,Potency,[5],inactive
same,Potency,[6],inactive
same,Potency,[7],inactive
same,Potency,[18],inactive
same,Potency,[8],inactive
same,Potency,[9],inactive
same,Potency,[10],inactive
same,Potency,[11],inactive
same,Potency,[12],inactive
same,Potency,[19],4.05 µM (active)
same,max response,[13],-1.37% and -2.32%
same,max response,[14],-19.6% and -11.6%
same,outcome,[15],inactive; activator
same,max response,[20],3.71% and 6.55%
same,max response,[16],-2.36%
same,outcome,[16],inactive
CN1CCC(=C2c3ccccc3C=Cc3ccccc32)CC1,Potency,[1],inactive
same,Potency,[2],inactive
same,Potency,[3],inactive
same,Potency,[4],inactive
same,Potency,[5],inactive
same,Potency,[6],inactive
same,Potency,[7],inactive
same,Potency,[18],inactive
same,Potency,[8],inactive
same,Potency,[9],inactive
same,Potency,[10],inactive
same,Potency,[11],inactive
same,Potency,[12],inactive
same,outcome,[13],inactive
same,Potency,[14],10.6 µM (active)
same,max response,[15],-1.05%
same,outcome,[15],inactive
same,max response,[20],25.1% and -12.3%
same,max response,[16],-0.507%
same,outcome,[16],inactive
Fc1ccc([C@@H]2CCNC[C@H]2COc2ccc3c(c2)OCO3)cc1,max response,[13],-5.94%
same,max response,[14],-24.9%
same,outcome,[15],inactive
same,max response,[16],-13.3%
CCC1(C)CC(=O)NC1=O (stereo unspecified),max response,[13],0.182%
same,outcome,[14],inactive
same,max response,[15],-13.5%
same,outcome,[15],inactive
same,max response,[20],7.96% and 9.28%
same,outcome,[16],inactive
Cn1c(=O)c2c(ncn2C)n(C)c1=O,Potency,[1],inactive
same,Potency,[17],inactive
same,Potency,[2],inactive
same,Potency,[3],inactive
same,Potency,[4],inactive
same,Potency,[5],inactive
same,Potency,[6],inactive
same,Potency,[7],inactive
same,Potency,[18],inactive
same,Potency,[8],inactive
same,Potency,[9],inactive
same,Potency,[10],inactive
same,Potency,[11],inactive
same,Potency,[12],inactive
same,Potency,[19],inactive
same,max response,[13],0.692% and -3.54%
same,max response,[14],-13.2% and 0.976%
same,max response,[15],1.8% and -12.8%
same,max response,[20],3.75%
same,max response,[16],-9.99% and -2.17%
COc1ccc(CCN(C)CCCC(C#N)(c2ccc(OC)c(OC)c2)C(C)C)cc1OC (stereo unspecified),Potency,[1],inactive
same,Potency,[2],inactive
same,Potency,[3],inactive
same,Potency,[6],inactive
same,Potency,[7],inactive
same,Potency,[8],inactive
same,Potency,[9],inactive
same,Potency,[11],inactive
same,Potency,[12],inactive
same,max response,[13],-3.47% and -1.73%
same,max response,[14],-14.8%
same,max response,[15],-28.3%
same,outcome,[15],inactive
same,max response,[20],-13.1% and 17.7%
same,max response,[16],-15.4% and 3.75%
CC[C@@]1(O)C(=O)OCc2c1cc1n(c2=O)Cc2cc3c(CN(C)C)c(O)ccc3nc2-1,Potency,[17],7.94 µM (active)
same,Potency,[4],4.47 µM (active)
same,Potency,[5],2.82 µM (active)
same,Potency,[7],inactive
same,Potency,[8],inactive
same,Potency,[10],6.31 µM (active)
same,Potency,[11],4.47 µM (active)
same,Potency,[12],3.55 µM (active)
same,Potency,[19],5.36 µM (active)
same,Potency,[13],7.5 µM (active) and 14.8 µM (active) and 6.51 µM (active)
same,Potency,[14],372 nM (active) and 517 nM (active)
same,Potency,[15],1.05 µM (active) and 1.46 µM (active)
same,Potency,[20],5.9 µM (active) and 3.26 µM (active)
same,Potency,[16],1.68 µM (active) and 1.32 µM (active) and 2.06 µM (active)
CN(C)CCC=C1c2ccccc2C=Cc2ccccc21,Potency,[1],inactive
same,Potency,[17],8.91 µM (active)
same,Potency,[3],inactive
same,Potency,[19],1.2 µM (active)
same,max response,[13],-6.55%
same,Potency,[14],26.4 µM (active)
same,outcome,[15],inactive
same,max response,[20],-7.06% and -14.3%
same,max response,[16],-0.444%
O=C1c2c(O)ccc(O)c2C(=O)c2c(NCCNCCO)ccc(NCCNCCO)c21,Potency,[1],3.16 µM (active)
same,Potency,[17],1.58 µM (active)
same,Potency,[3],2.24 µM (active)
same,Potency,[4],1.78 µM (active)
same,Potency,[5],1.58 µM (active)
same,Potency,[6],2 µM (active)
same,Potency,[18],6.42 µM (active)
same,Potency,[8],inactive
same,Potency,[9],3.16 µM (active)
same,Potency,[10],2.24 µM (active)
same,Potency,[11],3.55 µM (active)
same,Potency,[12],2 µM (active)
same,Potency,[19],1.81 µM (active)
same,Potency,[13],4.18 µM (active) and 1.68 µM (active)
same,Potency,[14],37.2 nM (active) and 15 nM (active)
same,Potency,[15],264 nM (active)
same,Potency,[16],59 nM (active) and 21.1 nM (active)
